This is part of a sample that, as a whole, favours compounds with a hit. Of some 83,000 tested, about 20% had one in any assay.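 48-hour exposure, single concentration, 96-well plates; percent growth endpoint where 0 means no net growth. Active: below 10.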 Calls of active or inactive are those of the source.
How the values were obtained:
Experiment in all cases: NCI-60 one-dose screen, 48 h (100 = growth as untreated, 0 = no growth, -100 = all killed)
Conditions in all cases: 10 µM
786-0 renal = tested on: 786-0 renal
MALME-3M melanoma = tested on: MALME-3M melanoma
MDA-MB-231 breast = tested on: MDA-MB-231 breast
SF-268 CNS = tested on: SF-268 CNS
SF-295 CNS = tested on: SF-295 CNS
UACC-257 melanoma = tested on: UACC-257 melanoma
UACC-62 melanoma = tested on: UACC-62 melanoma
SK-MEL-28 melanoma = tested on: SK-MEL-28 melanoma
SK-MEL-2 melanoma = tested on: SK-MEL-2 melanoma
EKVX NSCLC = tested on: EKVX NSCLC
SN12C renal = tested on: SN12C renal
UO-31 renal = tested on: UO-31 renal
TK-10 renal = tested on: TK-10 renal
CAKI-1 renal = tested on: CAKI-1 renal
A498 renal = tested on: A498 renal
OVCAR-8 ovarian = tested on: OVCAR-8 ovarian
OVCAR-5 ovarian = tested on: OVCAR-5 ovarian
IGROV1 ovarian = tested on: IGROV1 ovarian
OVCAR-3 ovarian = tested on: OVCAR-3 ovarian
HS 578T breast = tested on: HS 578T breast

Measured: growth

O=C1NC(=S)S/C1=C\c1cn(-c2ccccc2)nc1-c1ccc([N+](=O)[O-])cc1
active: MALME-3M melanoma -5.53% | SF-295 CNS 5.23% | UACC-257 melanoma -10.5% | UACC-62 melanoma 8.03% | SK-MEL-2 melanoma -29.2% | EKVX NSCLC 9.43% | A498 renal -2.74%
inactive: 786-0 renal 17.9% | MDA-MB-231 breast 24.7% | SF-268 CNS 42.7% | SK-MEL-28 melanoma 18.3% | SN12C renal 14.9% | UO-31 renal 14% | TK-10 renal 19.3% | CAKI-1 renal 14.5% | OVCAR-8 ovarian 18% | OVCAR-5 ovarian 48.5% | IGROV1 ovarian 29.2% | OVCAR-3 ovarian 21.7% | HS 578T breast 30.1%

Cc1cc(N=C2NC(=O)/C(=C/c3cc(C(C)(C)C)c(O)c(C(C)(C)C)c3)S2)n[nH]1
active: SF-295 CNS -0.721% | UACC-257 melanoma 4.76% | UACC-62 melanoma 8.86% | SK-MEL-2 melanoma -27.6% | EKVX NSCLC 2.77% | TK-10 renal -11.6% | A498 renal -8.54% | OVCAR-8 ovarian 8.93% | OVCAR-3 ovarian 9.43% | HS 578T breast -3.19%
inactive: 786-0 renal 12% | MALME-3M melanoma 19.2% | MDA-MB-231 breast 22.8% | SF-268 CNS 32.7% | SK-MEL-28 melanoma 22.9% | SN12C renal 16.6% | UO-31 renal 16.7% | CAKI-1 renal 12.4% | OVCAR-5 ovarian 36.6% | IGROV1 ovarian 14.4%

Cn1cc(-c2nc(N)nnc2-c2c[nH]c3ccccc23)c2cc(Br)cnc21
active: OVCAR-8 ovarian 5.76% | OVCAR-3 ovarian 9.25%
inactive: 786-0 renal 28.4% | MALME-3M melanoma 36.7% | MDA-MB-231 breast 16.3% | SF-268 CNS 20.3% | SF-295 CNS 15% | UACC-257 melanoma 46% | UACC-62 melanoma 21.1% | SK-MEL-28 melanoma 39.8% | SK-MEL-2 melanoma 24.7% | EKVX NSCLC 29.8% | SN12C renal 17.7% | UO-31 renal 11.8% | TK-10 renal 64.2% | CAKI-1 renal 11.9% | A498 renal 96.3% | OVCAR-5 ovarian 21.8% | IGROV1 ovarian 23.2% | HS 578T breast 40.7%

O=C(c1ccc(F)cc1)C(c1c[nH]c2ccccc12)c1c[nH]c2ccccc12
inactive: 786-0 renal 80.1% | MALME-3M melanoma 69.5% | MDA-MB-231 breast 58.8% | SF-268 CNS 63% | SF-295 CNS 105% | UACC-257 melanoma 86.3% | UACC-62 melanoma 53.7% | SK-MEL-28 melanoma 63.6% | SK-MEL-2 melanoma 87.5% | EKVX NSCLC 88.5% | SN12C renal 42.6% | UO-31 renal 43.8% | TK-10 renal 148% | CAKI-1 renal 31.5% | A498 renal 98.3% | OVCAR-8 ovarian 76.3% | OVCAR-5 ovarian 52.5% | IGROV1 ovarian 49.9% | OVCAR-3 ovarian 46.9% | HS 578T breast 86.1%

O=[N+]([O-])c1cccc(-c2nnc3c(/C=C/c4ccccc4O)nc4ccccc4n23)c1
inactive: 786-0 renal 77.7% | MALME-3M melanoma 86.5% | MDA-MB-231 breast 72.2% | SF-268 CNS 77.7% | SF-295 CNS 62.5% | UACC-257 melanoma 59.5% | UACC-62 melanoma 16% | SK-MEL-28 melanoma 38.2% | SK-MEL-2 melanoma 84.1% | EKVX NSCLC 54.2% | SN12C renal 63.4% | UO-31 renal 41.8% | TK-10 renal 112% | CAKI-1 renal 40.6% | A498 renal 89.4% | OVCAR-8 ovarian 58.1% | OVCAR-5 ovarian 81.4% | IGROV1 ovarian 68.8% | OVCAR-3 ovarian 69.1% | HS 578T breast 30.7%

O=C(CC(=O)Nc1ccc(Oc2ncnc3scc(Nc4n[nH]c(=S)s4)c23)cc1)Nc1ccc(Cl)cc1
inactive: 786-0 renal 101% | MALME-3M melanoma 109% | MDA-MB-231 breast 73.8% | SF-268 CNS 85% | SF-295 CNS 99.6% | UACC-257 melanoma 104% | UACC-62 melanoma 53.6% | SK-MEL-28 melanoma 101% | SK-MEL-2 melanoma 98.3% | EKVX NSCLC 75.6% | SN12C renal 88.1% | UO-31 renal 47% | TK-10 renal 137% | CAKI-1 renal 62.9% | A498 renal 108% | OVCAR-8 ovarian 93.5% | OVCAR-5 ovarian 79% | IGROV1 ovarian 62.2% | OVCAR-3 ovarian 82.7% | HS 578T breast 86%

O=C(Nc1ccc(OCC(=O)c2ccc(Cl)cc2)cc1)Nc1ccc(Cl)c(C(F)(F)F)c1
active: SK-MEL-2 melanoma -35.4% | A498 renal 0.685%
inactive: 786-0 renal 26% | MALME-3M melanoma 27.4% | MDA-MB-231 breast 48.1% | SF-268 CNS 46.5% | SF-295 CNS 27.5% | UACC-257 melanoma 19.8% | UACC-62 melanoma 18.1% | SK-MEL-28 melanoma 32.7% | EKVX NSCLC 16.9% | SN12C renal 58% | UO-31 renal 13.9% | TK-10 renal 71.9% | CAKI-1 renal 41.1% | OVCAR-8 ovarian 30.1% | OVCAR-5 ovarian 61.2% | IGROV1 ovarian 39.9% | OVCAR-3 ovarian 34% | HS 578T breast 18%

Reference: PubChem BioAssay (NCI)
